Hit rate of the full screen: of about 52,000 compounds, about 4,300 (8.3%) were called active. This is one part of a sample in which actives are shown more often than they occur. Values without a mark were called inactive. No stated cut-off is given here; in the data, active means survival mostly below about 52% (no sharp cut-off); inactive means mostly above about 56%.

This note sets out measurements from PubChem BioAssay AID463173 (ICCB-Longwood Screening Facility, Harvard Medical School, 2010).

The assay has as its system DeltatarO mutant. Nature of the assay: growth inhibition of S. aureus wild type versus tarO mutant, primary screen, teichoic acid synthesis inhibitors, RN4220, OD600 (AID 463173). The settings on record: OD600, 18 h, active compounds read low, screened at 18.75 µg/mL (by protocol).
Take `O=C(O)C1CCCCC1C(=O)Nc1cccc(C(=O)N2CCCCC2)c1` (stereo not given): the survival was 101%.

In the case of `Cc1ccc2nc(-c3ccsc3)c(Nc3ccc(Cl)cc3)n2c1`, the survival is 73%.

Regarding `Cc1cccc(OCCn2c(-c3ccc(Cl)cc3)nc3ccccc3c2=O)c1`, the survival was 105%.

With `c1ccc(C(c2cccs2)c2c[nH]c3ccccc23)cc1` (stereo not given), the survival is -1% (active).

As for `O=C(COc1ccccc1Cl)Nc1nnc(S(=O)(=O)N2CCCCCC2)s1`, the survival was 70%.

In the case of `CC1CCN(c2nnc(-n3cccc3CNc3cccc(F)c3)s2)CC1`, the survival is 93%.

For the compound `CNC(=O)CN(C#N)c1nc(N(C)C)nc(N(C)C)n1`, the survival is 87%.

As to `CCOC(=O)c1ccccc1NC(=O)n1ncc2cc(Cl)ccc21`, the survival is 85%.

For `CCn1c(C(=O)NCCc2ccc(OC)c(OC)c2)cc2sc(Cl)cc21`, the survival was 32% (active).

In the case of `COc1ccc(CN2CCN(c3ncnc4sc5c(c34)CCCC5)CC2)cc1F`, the survival was 33% (active).

Regarding `Cc1cc(Nc2ccccc2F)n2nc(Cc3ccc(Cl)cc3)nc2n1`, the survival is 44% (active).

Consider `COc1ccc(C2C=C(c3ccc(Cl)c(Cl)c3)Nc3ncnn32)cc1` (stereo not given), for which the survival is 6% (active).

With `COc1ccccc1CNC(=O)C1CCN(c2ncnc3c2nc2n3CCCCC2)CC1`, the survival is 94%.

With `COCCN1C(=O)c2[nH]nc(-c3ccccc3O)c2C1c1ccc(OCc2ccccc2)c(OC)c1` (stereo not given), the survival was 13% (active).

Regarding `COc1ccccc1N1CCN(C(=O)c2ccc3c(c2)N(Cc2cc(C)ccc2C)C(=O)c2ccccc2S3(=O)=O)CC1`, the survival is 74%.

On to `Cc1c(CNCc2ccc(Cl)cc2)c(C(=O)O)c(C)n1Cc1ccc(F)cc1`, for which the survival was 77%.

Consider `COc1ccc2cc(C(=O)NCc3ccc4c(c3)CCN4C(=O)c3ccc(C)cc3)[nH]c2c1`, for which the survival was 75%.

For the compound `COc1ccc(-c2csc(-c3c(N)c(C(=O)c4ccc(OC)c(OC)c4)n4ccccc34)n2)cc1`, the survival is 75%.

For `CC1CCN(c2nc(-c3ccc(C(C)(C)C)cc3)nc3ccccc23)CC1`, the survival was 6% (active).

For the compound `Cc1nc(-c2ccc(F)cc2)sc1CCNC(=O)c1ccco1`, the survival was 116%.

As to `CCOc1ccc(NC(=O)N(Cc2c[nH]c3ccccc23)C2CCCCCC2)cc1`, the survival is 79%.

Take `O=C(O)c1ccc(N2CCOCC2)cc1`: the survival is 80%.

On to `CC1CCN(S(=O)(=O)c2ccc3c(ccc(=O)n3CC(=O)NCc3ccccc3)c2)CC1`, for which the survival was 49%.

Take `Cc1ccc(S(=O)(=O)Nc2nc3n(n2)C(c2ccccc2Cl)C=C(c2ccccc2)N3)cc1` (stereo not given): the survival was 37% (active).

Regarding `Cc1c(C)n(Cc2ccccc2)c2ccc(C(=O)N3CCN(c4ccccc4)CC3)cc12`, the survival was 99%.

For `Cc1ccc2nc(-c3cccnc3)c(Nc3ccc(C(C)C)cc3)n2c1`, the survival is 94%.

Consider `CC1=C(c2cccc(Cl)c2)S(=O)(=O)NC1=NCc1ccccc1C`, for which the survival was 99%.

As for `COc1ccccc1NC(=O)c1cc(S(=O)(=O)N2CCN(c3ccccc3Cl)CC2)ccc1F`, the survival was 102%.

As for `Cc1nn(-c2ccc(N3CCCCC3)nn2)c(C)c1CCC(=O)NCc1ccc(Cl)cc1`, the survival is 79%.

`O=C(Nc1ccc(C(=O)N2CCN(c3ccc(F)cc3)CC2)cc1)c1nsc2ccccc12`: the survival was 81%.

`CN1C(=O)/C(=C/C=C2/Sc3ccccc3N2CCO)SC1=S`: the survival was 108%.

Regarding `COc1ccccc1OCCCCn1c(-c2ccc(Cl)cc2)nc2ccccc2c1=O`, the survival was 59%.

In the case of `CCOC(=O)c1ccc(Nc2nc3ccc(C(=O)c4ccccc4)cc3n3c(C)nnc23)cc1`, the survival was 109%.

Consider `O=c1[nH]c2ccc(NCc3ccc(-c4ccccc4)o3)cc2[nH]1`, for which the survival is 86%.

Consider `Cc1cc2c(cc1S(=O)(=O)N(C)CC(=O)Nc1ccc(C#N)cc1)OCC(=O)N2`, for which the survival is 76%.

Consider `Nc1ncc(S(=O)(=O)Nc2ccc(OC(F)(F)F)cc2)cn1`, for which the survival was 79%.

As to `CC1CCN(c2nc(N3CCCCC3)nc(N3CCCCC3)n2)CC1`, the survival was 62%.

Take `COc1cc2c(cc1OC)C1=C(C#N)CN(C3CCCCC3)CN1CC2`: the survival is 83%.

In the case of `CCc1ccc(NC(=O)C2CCCN(S(=O)(=O)c3cccc4cccnc34)C2)cc1` (stereo not given), the survival is 58% (active).

For the compound `Cc1[nH]n(-c2ccccc2)c(=O)c1C(c1cc(Cl)ccc1O)c1c(C)[nH]n(-c2ccccc2)c1=O`, the survival was 49%.

Regarding `CCN(CC)C(=O)c1sc2c(c1C)c(=O)n(CCc1ccccc1)c(=O)n2Cc1ccc(F)cc1Cl`, the survival is 89%.

For the compound `Cc1cc(C)cc(Nc2cc(C(=O)NCCCN(Cc3ccccc3)C(C)C)c3ccccc3n2)c1`, the survival was -4% (active).

For `Cc1ccccc1CNC(=O)C(=O)NCC(c1ccco1)S(=O)(=O)c1cccs1` (stereo not given), the survival was 70%.

`Cc1ccc(Cl)cc1N1CCN(C(=O)c2ccc(NC(=O)c3nsc4ccccc34)cc2)CC1`: the survival was 6% (active).

`COc1ccc(C(=O)NC(c2ccccc2Cl)c2cc(Cl)c3cccnc3c2O)cc1` (stereo not given): the survival was 92%.

Turning to `CCS(=O)(=O)N1CCCC(c2nc3c(nnn3Cc3ccc(C)cc3)c(=O)[nH]2)C1` (stereo not given), the survival is 88%.

For the compound `COc1cccc(-c2cc(C(=O)Nc3ccc(F)cc3)[nH]n2)c1`, the survival was 73%.

In the case of `Cc1ccc(Cl)cc1NC(=O)C(C)n1nnc2sc(-c3ccccc3)cc2c1=O` (stereo not given), the survival was 59%.

On to `CCOc1ccc(CCNC(=O)CSc2nc3ccccc3nc2Cc2ccc(C)cc2)cc1OCC`, for which the survival is 112%.

`COc1ccccc1N1CCN(C(c2ccc(Cl)cc2)c2nnc(-c3cccc(F)c3)o2)CC1` (stereo not given): the survival is 62%.

For the compound `CCc1ccc(-c2cc(C)no2)cc1S(=O)(=O)Nc1ccc(Cl)cn1`, the survival was 17% (active).

Take `Cc1ccc(C)c(CN2C(=O)c3ccccc3S(=O)(=O)c3ccc(C(=O)NCCc4ccc(Cl)cc4)cc32)c1`: the survival was 111%.

As for `CCN(CC)C(=O)CN1C(=O)COc2ccc(S(=O)(=O)N3CCOCC3)cc21`, the survival is 78%.

For the compound `CC1=C(C#N)C(=O)NC(C)(C)C1`, the survival is 76%.

Turning to `COc1ccc(NC(=O)C2=C(C)Nc3nc(SCc4ccccc4C)nn3C2c2ccc(Br)cc2)cc1` (stereo not given), the survival was 80%.

Regarding `Cc1cccc(N(C)C(=O)Cn2cnc3nc4c(cc3c2=O)CCCC4)c1`, the survival was 17% (active).

Turning to `COc1cccc(NC(=O)Cn2c(=O)n(CCCC(=O)NCc3ccc4c(c3)OCO4)c(=O)c3ccccc32)c1`, the survival was 115%.

As to `COc1ccc(Cl)cc1NC(=O)CSC1=Nc2ccccc2C2=NC(CC(=O)NCc3ccc4c(c3)OCO4)C(=O)N12` (stereo not given), the survival was 87%.

Regarding `Cc1cccc(NC(=O)CN(C)S(=O)(=O)c2cnc[nH]2)c1C`, the survival is 97%.

For the compound `CC(=O)N1CCc2cc(Br)cc(S(=O)(=O)NCCc3ccc(Cl)cc3)c21`, the survival was 45% (active).
